PubChem BioAssay AID1159580 (chemical genetic matrix, 2015)
The whole screen tested about 5,500 compounds, of which about 2,000 (36%) were called active. Another 18% or so got no clear call; they are omitted. Rule as the data show it: active = normalized growth mostly below about 0.91 (no sharp cut-off); inconclusive = no clear call, values can overlap the other calls; inactive = mostly above about 0.92. Some of the results follow.

Test: chemical genetic growth profiling, strain panel (AID 1159580);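 also: tested at 20 µM; growth read once vehicle control cultures reached saturation at 30 °C; 1 = growth at the plate median or of vehicle wells; lower values mean less growth of the strain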
Settings: growth OD

Measured: normalized growth

C(=C(c1ccccc1)c1ccccc1)N1CCC1
inactive: S. cerevisiae deletion strains, locus YAL013W, strain DEP1, hits give low values 1 | S. cerevisiae deletion strains, locus YBR229C, strain ROT2, hits give low values 0.993 | S. cerevisiae deletion strains, locus YDL101C, strain DUN1, hits give low values 0.96 | S. cerevisiae deletion strains, locus YDL134C, strain PPH21, hits give low values 1.01 | S. cerevisiae deletion strains, locus YDR150W, strain NUM1, hits give low values 0.87 | S. cerevisiae deletion strains, locus YEL061C, strain CIN8, hits give low values 0.99 | S. cerevisiae deletion strains, locus YGR078C, strain PAC10, hits give low values 0.997 | S. cerevisiae deletion strains, locus YGR229C, strain SMI1, hits give low values 1 | S. cerevisiae deletion strains, locus YHR030C, strain SLT2, hits give low values 0.972 | S. cerevisiae deletion strains, locus YHR087W, strain rtc3, hits give low values 0.984 | S. cerevisiae deletion strains, locus YJL187C, strain SWE1, hits give low values 1 | S. cerevisiae deletion strains, locus YJR043C, strain POL32, hits give low values 1 | S. cerevisiae deletion strains, locus YJR075W, strain HOC1, hits give low values 0.984 | S. cerevisiae deletion strains, locus YLR039C, strain RIC1, hits give low values 1.01 | S. cerevisiae deletion strains, locus YLR058C, strain SHM2 (second series), hits give low values 0.998 | S. cerevisiae deletion strains, locus YLR085C, strain ARP6, hits give low values 0.998 | S. cerevisiae deletion strains, locus YLR262C, strain YPT6, hits give low values 1.02 | S. cerevisiae deletion strains, locus YML094W, strain GIM5, hits give low values 0.975 | S. cerevisiae deletion strains, locus YMR219W, strain ESC1, hits give low values 0.988 | S. cerevisiae deletion strains, locus YMR263W, strain SAP30, hits give low values 0.987 | S. cerevisiae deletion strains, locus YMR307W, strain GAS1, hits give low values 1.02 | S. cerevisiae deletion strains, locus YNL153C, strain GIM3, hits give low values 0.988 | S. cerevisiae deletion strains, locus YNL298W, strain CLA4 (second series), hits give low values 1 | S. cerevisiae deletion strains, locus YNL322C, strain KRE1, hits give low values 0.991 | S. cerevisiae deletion strains, locus YNR030W, strain Alg12, hits give low values 1.03 | S. cerevisiae deletion strains, locus YPL055C, strain LGE1, hits give low values 0.854 | S. cerevisiae deletion strains, locus YPL241C, strain CIN2, hits give low values 0.9 | S. cerevisiae deletion strains, locus YPR135W, strain CTF4, hits give low values 1.03 | S. cerevisiae strains, strain wild type, hits give low values 1.01
